# Inconclusive results are not listed. Values without a mark were called inactive. The source made the active and inactive calls.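 Rule for the calls: active = viability at or below 27.92% in each of two runs, the all-compound median minus 4 SD; inconclusive = no clear call, values can overlap the other calls; inactive = the rest.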
# Experiment: growth suppression of PTEN-deleted HCT116, pilot screen, cell-based, HCT116 clonal line, CellTiter-Glo (AID 824);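 note: 0% = 20 µM Hyamine control and 100% = vehicle cell control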
# Conditions: 60 h, at 10 µM, hits give low values
row,Structure (SMILES),viability
1,O=C(NCCN1CCCCCC1)c1ccc(CS(=O)(=O)c2ccc(Br)cc2)o1,82.6%
2,Cc1ccc(S(=O)(=O)NCCOC(=O)Nc2sc(=S)n(C)c2C)cc1,88.2%
3,COc1ccccc1CC(=O)Nc1ccc(OC)c(OC)c1,104%
4,CCN(CC)C(=O)C1CCCc2c1[nH]c1ccc(Cl)cc21 (stereo not given),60.8%
5,CCOC(=O)N1CCC(NC(=O)C2CCCN(C(=O)c3cc4sccc4n3C)C2)CC1 (stereo not given),95.7%
6,CCOC(=O)c1[nH]c(C)c(C(=O)Nc2ccc(Cl)cc2)c1C,95.2%
7,O=C(NC(=O)c1cccc(F)c1)OC[C@@H]1CCCN2CCCC[C@H]12,96.3%
8,COc1ccccc1-n1c(=O)[nH]c2c(C(N)=O)nc(-c3cccnc3)nc21,67.7%
9,CC1(C)CC(=O)c2cnc(NC(=O)Cc3ccc(Cl)cc3)nc2C1,90.6%
10,CC(C)(NC(=O)N1CCCC1)c1cccc(C(C)(C)NC(=O)N2CCCC2)c1,97.4%
11,COc1ccc(NC(=O)C2CCCN(S(=O)(=O)c3cccc4cccnc34)C2)cc1OC (stereo not given),78.6%
12,CCOc1ccc(CCN2C(=O)C3C4C=CC(C4)C3C2=O)cc1OCC (stereo not given),101%
13,COc1ccc(S(=O)(=O)N2CCN(c3ccc(C)cc3C)CC2)cc1OC,72.2%
14,O=C(C1CCN(c2nnc(-n3cccc3)s2)CC1)N1CCc2ccccc2C1,94.1%
15,CCOc1cc(C2C3=C(CCCC3=O)N(C)C3=C2C(=O)CCC3)cc(Cl)c1O,95.8%
16,O=C(OCN1C(=O)c2ccccc2C1=O)C1CCCCC1,91%
17,Cc1ccc2cccc(SCC(=O)N3CCOCC3)c2n1,101%
18,c1ccn2c(SCc3ccc4c(c3)OCCO4)nnc2c1,99.2%
19,c1ccc(C(Cc2nc(-c3ccccn3)no2)c2ccccc2)cc1,82.5%
20,COC(=O)C(C)Sc1nnc2n(-c3cccc(C)c3)c(=O)c3c4c(sc3n12)CCCC4 (stereo not given),85.5%

row,Structure (SMILES),viability
1,Cc1ccc(-c2noc(CN3C(C)CCCC3C)n2)cc1 (stereo not given),95.9%
2,CCn1c(SCC(=O)Nc2ccc(Cl)cc2)nnc1C1CC1,97.8%
3,COc1ccc(C2CC(c3ccco3)n3ncnc3N2)cc1 (stereo not given),94.6%
4,COc1ccc(NC(=O)c2cc(C3CC3)on2)c(OC)c1,92.2%
5,COc1cc(OC)c2c(c1)OC(c1ccc(OC)c(OC)c1)C(O)C2=O (stereo not given),100%
6,N#CCCN(Cc1cccnc1)C(=O)Nc1ccc(Cl)c(Cl)c1,102%
7,O=C(c1cccc(F)c1)N1CCc2ccccc21,96%
8,COc1ccc(NC(=O)C2CCCCN2S(=O)(=O)c2ccc(F)cc2)cc1 (stereo not given),88%
9,CCN(CC)C(=O)Cn1ncc2c1-c1ccccc1OC2,100%
10,Cn1c(=O)oc2cc(S(=O)(=O)NC3CCN(Cc4ccccc4)CC3)ccc21,94.7%
11,COCCOC(=O)c1[nH]c2c(c1C)C(=O)CC(c1ccco1)C2 (stereo not given),23.9% (active)
12,COc1ccccc1NC(=O)N(C1CCCC1)C1CCN(C(C)=O)CC1,94.7%
13,COc1cc(C(=O)Nc2cccc(-c3nncn3C)c2)cc(OC)c1OC,104%
14,CCCCN(CC)CCNC(=O)c1cc2c(C)nc3ccccc3c2o1,84%
15,Clc1ccc(SCCCCn2ccnc2)cc1,65.7%
16,CCOC(=O)N1CCC(N2C(=O)c3ccccc3C2Nc2cc(Cl)c(OC)cc2OC)CC1 (stereo not given),76%
17,O=C(Cn1nc(Cc2cccnc2)c2ccccc2c1=O)NCC1CCCO1 (stereo not given),99.1%
18,CCn1cc(SCC(=O)NCC2CCCO2)c2ccccc21 (stereo not given),99.9%
19,Cc1noc(C)c1S(=O)(=O)N1CCN(Cc2ccc3c(c2)OCO3)CC1,98%
20,CCOC(=O)c1ccc(N2Cc3cc(C)c(C)cc3C2)cc1O,93.8%

# From PubChem BioAssay
